Hits are enriched below; roughly 7.9% of the tested compounds scored in any of these assays.
KB-3-1 tox: kills parental KB-3-1 adenocarcinoma cells; KB-3-1 viability, CellTiter-Glo ATP luminescence, 72 h; AID 1347075; 400,000 tested, 1.4% active; Potency, µM (titrated, usually from 46.1 µM), hits mostly cytotoxic; further: nearly all actives have a fitted effect of over 60% in size
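Cytotoxicity in the drug-sensitive parental line KB-3-1 was scored as loss of CellTiter-Glo luminescence following 72 h incubation with compound. Values come from curve fitting of normalized concentration-response data.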
KB-V1 cytotox: KB-V1 MDR subline cytotoxicity. AID 1347076. KB-V1 MDR cells viability, CellTiter-Glo, 72 h. Potency, µM (highest dose often 46.1 µM), hits mostly cytotoxic. 400,000 tested, 3.4% active; further: nearly all actives have a fitted effect of over 60% in size
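Readout: CellTiter-Glo luminescence, 10 min after addition. Cells: KB-V1 MDR subline, 72 h at 37 degrees C with compound. Analysis: corrected, normalized data fitted to concentration-effect curves.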
SW480 rerep: DNA re-replication induction in SW480 cells; AID 624297; SW480 DNA re-replication, Hoechst DNA content imaging, 48 h; 340,000 tested, 1.8% active; Potency, µM (highest dose often 46.1 µM), hits mostly activators; further: nearly all actives have a fitted effect of over 55% in size
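DNA re-replication was detected as more nuclei of elevated Hoechst intensity after 48 hr exposure to compound (23 nL pinned per well of 250 cells).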
HT1080NT lethal: kills 2HG-producing HT-1080-NT fibrosarcoma cells | HT-1080-NT fibrosarcoma viability, CellTiter-Glo ATP luminescence, 48 h | Potency, µM (doses to about 46.1 µM), usual class: cytotoxic | 360,000 tested, 1.6% active;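 further: NT is the 2HG producing partner of a matched IDH1 knockdown line; nearly all actives have a fitted effect of over 55% in size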
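Viability by CellTiter-Glo luminescence after 48 h compound exposure at 37C of HT-1080-NT cells (750/well, RPMI, 5% FBS). % activity scaled between DMSO wells and medium-only wells, then curve-fitted and categorized by curve class.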
HT1080 IDH1KD tx: toxicity to HT-1080 IDH1 knockdown cells (counter line); HT-1080 IDH1 knockdown viability, ATP luminescence, 48 h; Potency, µM (top dose mostly 46.1 µM), actives largely listed as cytotoxic; 360,000 tested, 2% active
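Knockdown cells (IDH1KD HT-1080) received compounds 2 h after plating at 750 cells/well and were kept 48 h at 37 °C in 5% FBS RPMI. A CellTiter-Glo luminescence read gave % activity for curve fitting.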
MCF10A rereplic: DNA re-replication induction in MCF 10a cells | 350,000 tested, 2.9% active | Potency, µM (highest dose often 46.1 µM), hits mostly activators | AID 624296 | MCF 10A DNA re-replication, Hoechst nuclear intensity, 48 h; further: nearly all actives have a fitted effect of over 50% in size
Each line names hits and unclear results; the compound was inactive in the other large screens. The call rests on the fitted dose curve; in most records, active means well fitted curve in the direction sought with a large enough effect; inconclusive means small, poorly fitted or top-dose-only effect, or another doubt; inactive means no such curve, though single readings can be large; an effect the other way counts as inactive or inconclusive.

COc1cc2c3c(c1)-c1c(sn(-c4cc(OC)ccc4OC)c1=S)C(C)(C)N3C(=O)C2=O	none
CC(Sc1nnc(CN2CCCC2)n1Cc1ccccc1)C(=O)Nc1ccc(F)c(F)c1F (stereo not given)	KB-V1 cytotox 1µM
COc1ccc2c(c1)c1c(c(=O)n(-c3ccc(C)cc3)c(=O)n1CC(=O)NCc1ccc(C)cc1)n2C	none (no result: SW480 rerep, HT1080NT lethal, HT1080 IDH1KD tx, MCF10A rereplic)
COc1ccccc1CNc1nc(NCc2ccc(C)cc2C)c2sccc2n1	KB-V1 cytotox inconclusive, HT1080NT lethal inconclusive, HT1080 IDH1KD tx inconclusive (no result: SW480 rerep, MCF10A rereplic)
Cc1ccc(C)c(OCCC(=O)OCC(=O)NCCNC(=O)COC(=O)CCOc2cc(C)ccc2C)c1	none
COc1ccc(C2Nc3ccccc3C(=O)N2Cc2ccco2)cc1COc1c(C)cccc1C (stereo not given)	KB-3-1 tox 16µM (no result: SW480 rerep, HT1080NT lethal, HT1080 IDH1KD tx, MCF10A rereplic)
CCOC(=O)c1c(-c2ccccc2)csc1NC(=O)CSc1ccccc1	KB-V1 cytotox 18µM
CCC(NC(=O)Nc1nnc(C(F)(F)F)s1)(C(F)(F)F)C(F)(F)F	KB-3-1 tox 10.3µM, KB-V1 cytotox 4.11µM, SW480 rerep inconclusive, HT1080NT lethal 3.26µM, HT1080 IDH1KD tx 3.66µM, MCF10A rereplic inconclusive
CN1C(=O)C2(NC(=O)c3ccccc3N2C)c2ccccc21 (stereo not given)	none
COc1cccc(CN(CC(=O)NC2CCCC2)C(=O)CCC(=O)Nc2cc(C)on2)c1	none
CC(C)c1nnc(NC(=O)c2nc(SCc3ccc(F)cc3)ncc2Cl)s1	none (no result: SW480 rerep, HT1080NT lethal, HT1080 IDH1KD tx, MCF10A rereplic)
CCCC[n+]1ccn(C2=C([O-])c3ccccc3C(=O)/C2=N\S(=O)(=O)c2ccc(Br)cc2)c1	HT1080NT lethal inconclusive, HT1080 IDH1KD tx inconclusive, MCF10A rereplic inconclusive
CCOCCCNC(=O)C1CCC(CNS(=O)(=O)c2cccc3nsnc23)CC1 (stereo not given)	KB-V1 cytotox 20.6µM
CC(=O)N1Cc2ccccc2C(C)CC12CCCCC2 (stereo not given)	KB-V1 cytotox 16µM
CCN(CC)S(=O)(=O)c1ccc(OC)c(NC(=O)c2cc3c(=O)n4ccccc4nc3s2)c1	MCF10A rereplic 16.4µM
Cc1nnc(-c2cccc(Br)c2)c2cn(-c3ccccc3Cl)nc12	KB-3-1 tox inconclusive, KB-V1 cytotox inconclusive
COc1ccc(CCNc2oc(-c3cccc4ccccc34)nc2P(=O)(OC)OC)cc1OC	KB-V1 cytotox 12µM, SW480 rerep inconclusive, MCF10A rereplic inconclusive
CCc1ccc(NC(=S)NC2CC3CCCC(C2)N3Cc2cccs2)cc1 (stereo not given)	KB-V1 cytotox 18µM, SW480 rerep 15µM, HT1080NT lethal inconclusive, HT1080 IDH1KD tx inconclusive
CCOc1ccccc1NC(=O)Cn1c(=O)n(CCCC(=O)NCCc2ccc(C)cc2)c(=O)c2ccccc21	none (no result: SW480 rerep, HT1080NT lethal, HT1080 IDH1KD tx, MCF10A rereplic)
CCOC(=O)N1CCC(NC(=O)CCc2c(C)nc3c(c(C)nn3C(C)(C)C)c2C)CC1	KB-3-1 tox inconclusive, KB-V1 cytotox 3.7µM, HT1080NT lethal inconclusive, HT1080 IDH1KD tx inconclusive
Cc1ccc(Cl)cc1N1CCN(C(=O)c2cc3c(=O)n(C)c4ccccc4c3n2C)CC1	KB-3-1 tox inconclusive, KB-V1 cytotox 2.59µM
COc1ccc(C)cc1S(=O)(=O)N(C)CC(=O)NC1CCCC1	KB-V1 cytotox 12µM, SW480 rerep inconclusive
O=C(NNC(=O)C1CCN(S(=O)(=O)c2c(Cl)cccc2Cl)CC1)c1ccccc1O	KB-3-1 tox inconclusive, KB-V1 cytotox 18.4µM, SW480 rerep inconclusive, MCF10A rereplic inconclusive
CC1CCN(c2csc3ccc(F)cc3c2=O)CC1	none (no result: SW480 rerep, HT1080NT lethal, HT1080 IDH1KD tx, MCF10A rereplic)
c1ccc2nccnc2c1	KB-3-1 tox 4.61µM, KB-V1 cytotox inconclusive (no result: SW480 rerep, HT1080NT lethal, HT1080 IDH1KD tx, MCF10A rereplic)
CCOP(=O)(OCC)c1nc(/C=C/c2ccccc2)oc1NCc1ccc(OC)cc1	SW480 rerep inconclusive, HT1080NT lethal inconclusive, HT1080 IDH1KD tx inconclusive, MCF10A rereplic inconclusive
CC(=O)c1ccc(NC(=O)C[n+]2ccc(N(C)C)cc2)cc1	KB-3-1 tox inconclusive, KB-V1 cytotox inconclusive, HT1080NT lethal inconclusive
O=C(Oc1c(CN2CCOCC2)cc(Cl)c2cccnc12)c1ccccc1Br	KB-3-1 tox inconclusive, KB-V1 cytotox inconclusive, SW480 rerep 3.3µM, HT1080NT lethal inconclusive, HT1080 IDH1KD tx inconclusive, MCF10A rereplic inconclusive
Cc1cccc(C)c1-n1nnnc1-c1nc2cc(Br)ccc2[nH]c1=O	none (no result: SW480 rerep, MCF10A rereplic)
O=C(O)c1ccc(/C=C(\c2nc3ccccc3[nH]2)c2nc3ccccc3s2)cc1	KB-3-1 tox inconclusive, SW480 rerep 11.6µM, HT1080NT lethal inconclusive, HT1080 IDH1KD tx 18.4µM, MCF10A rereplic inconclusive
COC(=O)c1c(NS(=O)(=O)Cc2ccccc2)sc2c1CCCC2	KB-V1 cytotox inconclusive

Source: PubChem BioAssay
